Measurements published in PubChem BioAssay AID504466 (National Center for Advancing Translational Sciences (NCATS), 2011).
Out of some 330,000 compounds screened, about 4,200 (1.3%) were called active. Roughly 6% stayed inconclusive and do not appear here. Calls come from the whole dose curve; as a rule, active = well fitted activation curve with a large enough effect; inconclusive = small, poorly fitted or top-dose-only effect; inactive = no such curve, though single readings can be large or run the other way. Shown is part of a subset that was picked to be rich in actives.

test: qHTS screen for small molecules that induce genotoxicity in human embryonic kidney (HEK293T) cells expressing luciferase-tagged ELG1; settings: HEK293T ELG1-luciferase reporter, luminescence, 16 h; series mostly up to 46 µM; activity change, positive = activation: at the top concentration; note: nearly all actives have a fitted effect of over 60% in size; for activity change, positive = activation: % of control where 0% means no effect
In short: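 HEK293T cells expressing luciferase-tagged ELG1 were treated with compound or DMSO for 16 hr at 37°C. Luciferase activity was then read after 30 min with ONE-Glo at room temperature; rising signal flags genetic stress.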
Potency is the fitted concentration of half-maximal effect.

Row | Structure (SMILES) | activity change, positive = activation | Potency
1 | Cc1ccc(-n2c(SCC(=O)N3CCC(C(=O)O)CC3)nc3ccccc3c2=O)cc1C |  | 14.6 µM (active)
2 | CC[C@]12c3[nH]c4ccc(Cl)cc4c3CCN1C(=O)[C@@H](CC(=O)NCCN1CCOCC1)C[C@@H]2C(=O)N1CCN(C(=O)C2CC2)CC1 | 5.63% (inactive) | 
3 | Cc1c(Cl)cnc(NC(=O)COC(=O)C2CCCC2)c1Cl | 4.12% (inactive) | 
4 | Cc1cc2nc(SCCN3CCOCC3)[nH]c2cc1C |  | 18.4 µM (active)
5 | CCCc1cc(C(=O)Nc2ccc(C(=O)OC)cc2)cs1 | 10.2% (inactive) | 
6 | COC(=O)C1=C(C)N(Cc2ccccc2)C(=NCCCOC(C)C)N[C@H]1c1ccccc1 | -6.75% (inactive) | 
7 | CC(=O)Oc1ccc(NC(=O)CCC2CCCCC2)c(C(=O)O)c1 | -2.29% (inactive) | 
8 | C/C(=N\O)C1(C)N(O)C(C)(C)C(c2ccc(Br)cc2)=[N+]1[O-] (configuration not stated) | 0.163% (inactive) | 
9 | O=C(CN1C(=O)NC2(CCCCCC2)C1=O)Nc1ccc([N+](=O)[O-])cc1 | -6.89% (inactive) | 
10 | O=C(C[C@@H]1C/C=C\CCC(=O)OC[C@@H]2CCCN2C1=O)NCCO | 3.18% (inactive) | 
11 | NC(=O)Nc1ccc(C(=O)OCC(=O)NC2CCCc3ccccc32)cc1 (configuration not stated) | -0.511% (inactive) | 
12 | CCCCNc1c(-c2cccc(Sc3ccc(OC)cc3)c2)nc2ccccn12 | -5.54% (inactive) | 
13 | CSc1ncccc1C(=O)Nc1cccc(S(=O)(=O)N2CCOCC2)c1 | 0.493% (inactive) | 
14 | Cc1ccc(N/C=C/C(=O)c2ccccc2)cc1C |  | 0.92 µM (active)
15 | COc1cc(NC(=O)c2[nH]cnc2C(N)=O)cc(C(=O)Nc2cccc(C(F)(F)F)c2)c1 | -5.7% (inactive) | 
16 | O=C(COC(=O)/C=C/c1cccc(Cl)c1)NCc1cccs1 | 0.0415% (inactive) | 
17 | Cc1ccc(S(=O)(=O)NCCC(=O)Nc2cccc(S(N)(=O)=O)c2)cc1C | -2.2% (inactive) | 
18 | O=C(CN1C(=O)NC2(CCOc3ccccc32)C1=O)Nc1cccc([N+](=O)[O-])c1 (configuration not stated) | -4.8% (inactive) | 
19 | COc1ccccc1Nc1ncnc2c1oc1ccccc12 |  | 14.6 µM (active)
20 | CCCCN1Cc2c(nc3cc(-c4ccccc4)[nH]n3c2=O)C1=O | 3.81% (inactive) | 
21 | O=C(Nc1cc(C(F)(F)F)ccc1Cl)c1cc(C2CC2)on1 | -1.5% (inactive) | 
22 | O=C(NCCS(=O)(=O)NCc1ccc(F)cc1)c1ccccc1 | 0.375% (inactive) | 
23 | COc1ccc(S(=O)(=O)N(C)C)cc1NC(=O)CSc1ncccn1 | 2.94% (inactive) | 
24 | Nn1c(SCC(=O)Nc2ccc3c(c2)CCC3)nnc1C1CC1 | 0.947% (inactive) | 
25 | Cn1nnnc1SCC(=O)Nc1nc2ccccc2s1 | 14.9% (inactive) | 
26 | Cc1ccnc(NC(=O)c2ccco2)n1 | 4.05% (inactive) | 
27 | CSc1ccccc1NC(=O)c1cc(C2CC2)on1 |  | 23.1 µM (active)
